In PubChem BioAssay (NCI):
This is part of a sample that, as a whole, favours compounds with a hit. Of some 83,000 tested, about 20% had one in any assay.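 Assay: single dose, 48 h. Readout: percent growth (0 = no net growth; negative = cell death). Active: <10.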 Values without a mark were called inactive. Calls of active or inactive are those of the source.

These compounds were tested on HL-60(TB) leukemia (assay: NCI-60 one-dose screen, 48 h (100 = growth as untreated, 0 = no growth, -100 = all killed)). Settings: 10 µM unless noted.

SMILES | growth
COc1ccc(C(=O)/C=C/c2cc(-c3cc(OC)c(OC)c(OC)c3)n[nH]2)cc1 | 23.2%
COc1ccc(CNC(=O)c2c(C)n([O-])c3ccccc3[n+]2=O)cc1 | 101%
COc1ncnc2c1cnn2C | 114%
COc1cc2c(cc1O)CC[C@@H]1[C@@H]2CC[C@]2(C)[C@@H](OCCCN(C)C)CC[C@@H]12 | -48.5% (active)
COc1ccc2[nH]c(O)c(/C=c3/ccc4c(c3)N=C(c3ccc(C(F)(F)F)cc3)N=4)c2c1 | 94.4%
COc1ccc2c(c1)c(-c1ccc(-c3cn(C)c4ccc(OC)cc34)o1)cn2C | -23% (active)
O=C(/C=C/c1ccc(Oc2ccc(Br)cc2)cc1)c1ccc(Br)cc1 | 88%
Cc1ccc(C(=O)NCCCNc2nccc(-n3ccc4cccnc43)n2)cc1 | 105%
CCC(C)(C)C(=O)O[C@H]1C[C@@H](C)C=C2C=C[C@H](C)[C@H](CC[C@@H]3CC=CC(=O)O3)[C@H]21 | 5.76% (active)
COc1ccc2nc3cc(Cl)ccc3c(N3CCN(c4nccc(Nc5ccccc5)n4)CC3)c2c1 | 73.8%
COc1ccc2[nH]c(=O)c(/C=C/C(=O)c3ccc(Nc4nccc(-c5ccc6ccccc6c5)n4)cc3)cc2c1 | 97.6%
Cn1ccnc1C(=O)/C=C/c1ccc(CC(=O)Nc2ccc(Br)cc2)cc1 | 0.748% (active)
COc1cc(N2CCC(N(C)C)CC2)ccc1Nc1ncc(Cl)c(Nc2ccccc2P(C)(C)=O)n1 | 10%
COc1ccc(-c2nc(-c3nc4cc(Cl)c(F)cc4[nH]3)c3ccccn23)cc1 | 46.4%
COc1ccc(-c2cnc(-c3ccc(Cl)cc3)[nH]2)cc1OC | 91.2%
COc1c(C)c2c(c(O)c1C/C=C(\C)CCC(=O)O)C(=O)OC2 | 45.6%
CCOC(=O)c1sc2ncnc(Nc3ccc4c(cnn4C(=O)Nc4ccccc4)c3)c2c1C | 90.9%
O=C(/C=C/c1c[nH]c2ccccc12)c1ccc(O)c(CN2CCN(c3ccc(F)cc3)CC2)c1 | 97%
Cc1cc(-c2ccccc2)cc(SC#N)[n+]1[O-] | 7.14% (active)
OC(c1cccc(OCc2ccccc2)c1)c1nnc(-c2ccccc2)o1 (stereo not given) | 96.3%

SMILES | growth
COc1ccc(/C(C#N)=C/c2ccccc2OC)cc1 | -0.826% (active)
COc1ccc(Cn2c(SC)nc(=O)n(Cc3ccc(Cl)cc3)c2=O)cc1 | 94.2%
Cn1cc(NC(=O)Nc2cc(C(=O)O)n(C)c2)cc1C(=O)O | 90.1%
O=C(Nc1ccc2c(O)cc(S(=O)(=O)O)cc2c1)c1ccc([N+](=O)[O-])cc1 | 75.3%
CCN(CC)CCCC(Nc1c2ccc(Cl)cc2nc2ccc(OC)cc12)c1ccc(Cl)cc1 (stereo not given) | -16.2% (active)
Cc1ccc2c(c1)c(Sc1ccc(C(=O)NO)cc1)c1n2CN(C)CC1 | 21.4%
C[C@@]1(N2C(=O)OC[C@@H]2c2ccccc2)C(=O)N([C@H](CC(=O)N2CCC(N3CCCCC3)CC2)C(=O)NCc2cccc(C(F)(F)F)c2)[C@@H]1/C=C/c1ccccc1 | 81%
Clc1ccc2nc(-c3ccc(-c4ccc(/C=N/NC5=NCCN5)cc4)s3)cn2c1 | 98.1%
N#Cc1c(-c2ccccc2)cc(-c2ccc(Nc3nc(Nc4ccc(Cl)cc4)nc(Nc4ccc(Cl)cc4)n3)cc2)nc1N | 15.6%
CCN(CC)S(=O)(=O)c1ccc2[nH]c(=O)cc(C(=O)Nc3ccc(OC)cc3OC)c2c1 | 101%
COc1cc2c(-c3nc4cc(Cl)c(F)cc4s3)cc(=O)oc2c(C)c1OC | -56.2% (active)
C1CNC(C2=NCCN2)=N1 | 109%
O=C(/C=C/c1ccccc1)c1cccs1 | 102%
O=C(NC1CC1)c1ccc(-c2nc3ccc4[nH]ncc4c3c3c2CCCC3)cc1 | 28.6%
COc1ccc(-c2c(N)n[nH]c2-c2cc(OC)c(OC)c(OC)c2)cc1 | 15.3%
CC(=O)N1CCN(c2ccc(OCC3CO[C@](Cn4ccnc4)(c4ccc(Cl)cc4Cl)O3)cc2)CC1 (stereo not given in full) | 56.5%
Nc1c2c(nc3ccc(Cl)cc13)CC(c1ccc(O)cc1)CC2=O (stereo not given) | 18.9%
CC(C)[C@@H]1C=C2CC[C@H]3[C@](C)(CN)CCC[C@]3(C)[C@H]2CC1 | 70.1%
Nc1c(C(=O)NC2CCCCC2)sc2nc3c(cc12)C(=O)CCC3 | 95.2%
Cc1ccc(Oc2c(/C=N/NC(=O)Cn3c(=O)sc4ccccc43)c(C)nn2-c2ccccc2)cc1 | 4.2% (active)
